Many of the other results were omitted from the sample, so hits are more common in it than they were.
TSHR agonist = qHTS Assay for Agonists of the Thyroid Stimulating Hormone Receptor | Potency, µM (doses to about 57.1 µM), for the others: top-dose activation, hits mostly activators | 73,000 tested, 0.48% active | AID 926, 2007 | HEK293-CNG-TSHR cells (CNG channel as cAMP sensor), membrane potential dye, cAMP | Thyrotropin receptor (Homo sapiens), P16473; active = well fitted activation curve with a large enough effect in the main read-out, with a control signal flat, not every such curve was filed as active; inconclusive = small, poorly fitted or top-dose-only effect, or a change in a side signal; inactive = no such curve, though single readings can be large or run the other way; % of control where 0% means no effect;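 also: the control signal comes from parental cells without the receptor; potency is read from the fitted curve at half-maximal effect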
Target sequence (P16473 whole entry, looked up): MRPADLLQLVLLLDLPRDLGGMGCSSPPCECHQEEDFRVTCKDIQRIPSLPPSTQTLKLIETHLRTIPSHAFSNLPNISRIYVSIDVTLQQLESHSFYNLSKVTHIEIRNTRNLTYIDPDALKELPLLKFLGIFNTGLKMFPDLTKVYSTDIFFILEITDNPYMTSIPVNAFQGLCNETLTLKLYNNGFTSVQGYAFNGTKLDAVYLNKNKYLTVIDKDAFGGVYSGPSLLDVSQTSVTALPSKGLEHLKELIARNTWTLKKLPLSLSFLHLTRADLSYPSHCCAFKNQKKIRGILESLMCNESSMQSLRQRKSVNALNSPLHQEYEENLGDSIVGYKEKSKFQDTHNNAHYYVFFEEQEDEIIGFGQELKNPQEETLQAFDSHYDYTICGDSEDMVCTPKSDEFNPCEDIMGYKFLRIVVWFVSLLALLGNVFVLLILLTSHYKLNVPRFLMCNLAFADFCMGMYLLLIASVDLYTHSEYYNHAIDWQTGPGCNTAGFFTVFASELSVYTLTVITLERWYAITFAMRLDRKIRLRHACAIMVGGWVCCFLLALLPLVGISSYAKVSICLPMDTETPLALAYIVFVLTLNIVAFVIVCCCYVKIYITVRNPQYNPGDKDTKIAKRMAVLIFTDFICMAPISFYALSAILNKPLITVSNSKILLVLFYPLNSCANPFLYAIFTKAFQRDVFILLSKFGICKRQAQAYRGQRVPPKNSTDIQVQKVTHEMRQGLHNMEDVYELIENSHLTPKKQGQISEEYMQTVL
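HEK 293 cells stably expressing TSHR and a cAMP-gated CNG channel; parental CNG-only cells as counterscreen. Cells preloaded 60 min with membrane potential dye plus 100 uM RO 20-1724, then compound 30 min; fluorescence read at 590 nm.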
HEK293 cAMP ctrl = qHTS Assay for Agonists of the Thyroid Stimulating Hormone Receptor: Activators of Intracellular cAMP Concentrations in Parental HEK 293; parental HEK293 CNG cAMP sensor, membrane potential fluorescence; Potency, µM (doses to about 57.1 µM), without a hit: at the highest dose activation, hits mostly activators; 73,000 tested, 2.5% active; AID 938, 2007; also: potency is read from the fitted curve at half-maximal effect; % of control where 0% means no effect; nearly all actives have a fitted effect of over 55% in size
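Parental HEK 293 cells stably expressing a modified CNG channel (no TSHR) report cAMP rise as membrane depolarization. Membrane potential dye with 100 uM RO 20-1724 was loaded for 60 min at room temperature, then compound added for 30 min; fluorescence read at 590 nm.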
Imprint erasure = qHTS Assay for Compounds that Induce Erasure of Genomic Imprints | Potency, µM (titrated, usually from 60.7 µM), for inactives: at the top dose activity change, positive = activation, most hits filed as activators | AID 1948, 2009 | 110,000 tested, 0.02% active | mouse ES Peg3-LacZ reporter, beta-gal luminescence, 40 h; also: potency is read from the fitted curve at half-maximal effect
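Each well holds 300 Peg3LacZ-Neo (maternal) female ES cells incubated 40 h at 37C, 5% CO2. LacZ is measured by BetaGlo luminescence, with AC50 and maximum efficacy derived from dose-response curves.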
parental cAMP = Confirmation Concentration-Response Assay for Agonists of the Thyroid Stimulating Hormone Receptor: Activators of Intracellular cAMP Concentrations in Parental HEK 293; parental HEK293 CNG biosensor, cAMP membrane potential fluorescence; AID 953, 2007; 150 tested, under 10 active; shares compounds with TSHR agonist; activity change, negative = inhibition, % at 32.9 µM
Starred values were filed as active, the others as inactive; ? = inconclusive; . = no result shown; [ ] = dose if it differs, or a comment. Unless noted, calls follow the shape of the dose curve; as a rule, active = well fitted curve in the direction sought with a large enough effect; inconclusive = small, poorly fitted or top-dose-only effect, or another doubt; inactive = no such curve, though single readings can be large; an effect the other way counts as inactive or inconclusive.

SMILES	TSHR agonist	HEK293 cAMP ctrl	Imprint erasure	parental cAMP
Cc1nc2ccc(Br)cn2c(=O)c1Cl	7%	-2%	0%	-3[25.6 µM]
O=C(CSc1nc(C2CC2)nc2sc3c(c12)CCCC3)NCc1ccco1	?	?	-2%	.
Cc1cccc(-n2cc(-c3ccccc3)nc2SCC(=O)Nc2ccccc2Cl)c1	.	.	-15%[10.9 µM]	.
Cc1ccc(CCNC(=O)C2CCN(S(=O)(=O)c3ccc4c(ccn4C)c3)CC2)cc1	.	.	5%[10.9 µM]	.
O=C1O/C(=C\Br)CC[C@@H]1c1cccc2ccccc12	11%	3%	.	.
CCc1ccc(CN(Cc2ccco2)C(=O)COc2ccccc2Cl)cc1	.	.	-20%[10.9 µM]	.
CCCC(=O)C1=C(SCC)CC(C)(C)C(C(=O)OC)C1=O (centres undefined)	?	?	-5%	10
CCOC(=O)c1cnc(N2CCN(c3cccc(C)c3C)CC2)c2ccccc12	.	.	6%[10.9 µM]	.
O=C(NCCCN1CCCC1)C1CCN(C(=O)c2cc3sccc3n2Cc2ccc(F)cc2)CC1	3%	5%	-39%	.
CCOc1ccc(N(CC(=O)Nc2ccc(C)cc2)S(=O)(=O)c2c(C)noc2C)cc1	3%	3%	-11%	5[25.6 µM]
CC(=O)Oc1ccc(/C=C/C(=O)CC2OC(Oc3cc(OC(C)=O)c4c(c3)O[C@@H](c3ccc(OC(C)=O)cc3)CC4=O)C(OC(C)=O)C(OC(C)=O)C2OC(C)=O)cc1 (some centres undefined)	.	.	-11%	.
CCOC(=O)c1c(N)n(CCOC(=O)c2cccs2)c2nc3ccccc3nc12	18%	0%	-16%	-3[25.6 µM]
COc1ccc(Br)cc1CNC(=O)C1CCN(S(=O)(=O)N2CCCCC2)CC1	0%	-1%	-13%	-84[25.6 µM]
Cc1ccc(-n2nc(-c3ccc(N)cc3)cc2N)cc1	-22%	-6%	0%	-9[25.6 µM]
CCOC(=O)c1c(N)n(-c2ccc(CC)cc2)c2nc3ccccc3nc12	.	.	-11%[10.9 µM]	.
Clc1ccccc1-c1nccc(-n2ccnc2)n1	5%	-16%	-5%	.
Cc1ccccc1Cn1c(Oc2ccccc2F)nc2c1c(=O)n(C)c(=O)n2C	.	.	-15%[10.9 µM]	.
Cc1ccc2nc(N(Cc3cccnc3)C(=O)c3cccs3)sc2c1	.	.	-11%[10.9 µM]	.
COc1ccc(/C=N/NC(=O)c2cc(-c3ccc(Cl)cc3)n[nH]2)cc1OC	15%	25%	.	.
O=C(O)CCC(=O)N1CCN(c2cccc(Cl)c2)CC1	3%	5%	-3%	.
Cc1ccc(Cn2ccnc2SCC(=O)NCc2ccccc2)cc1	.	.	5%[10.9 µM]	.
CCCCn1c(SCc2ccc(Cl)cc2)nc2c1c(=O)[nH]c(=O)n2C	?	?	-15%	.
COCCn1c(C)cc(C(=O)CSc2nc3ccccc3c(=O)[nH]2)c1C	15%[11.4 µM]	1%	10%	.
O=S1(=O)N=C(Oc2ccccc2)c2ccccc21	0%	9%	-4%	-7[25.6 µM]
O=C(COC(=O)C1c2ccccc2Oc2ccccc21)Nc1ccc2c(c1)OCO2	25µM*	2%	7%	9
SMILES	TSHR agonist	HEK293 cAMP ctrl	Imprint erasure	parental cAMP
CCC(C)C(NC(=O)c1ccccc1NC(=O)c1ccco1)C(=O)O (centres undefined)	-4%	2%	8%	.
CO/N=C\[C@@H](NS(=O)(=O)c1ccc(C)cc1)[C@H](C)/C=C\CC(=O)OC	.	5%[11.4 µM]	.	.
CCOC(=O)C1CCCN(CC(=O)NC2CC2)C1 (centres undefined)	0%	1%	-1%	.
Cc1cc(-n2c(C)cc(C(=O)CSc3nnnn3-c3ccc(Cl)cc3)c2C)no1	.	12%	-16%	14
Cc1ccccc1Cn1nnc2c(=O)[nH]c(C3CCCN(C(=O)c4ccc(F)cc4)C3)nc21 (centres undefined)	.	.	28%[10.9 µM]	.
Cc1ccccc1N1CCN(c2ncnc3c2cnn3Cc2ccc(Cl)cc2)CC1	.	18%	11%	?
Cc1nc2ncnn2c(N2CCC(C(=O)NC3CCCC3)CC2)c1Cc1ccccc1	10%	20%	.	.
CCOc1nc(-c2ccc(OC)cc2)ccc1-c1noc(C)n1	14%	25%	-6%	.
CCn1c(C(=O)N2CCC(C(=O)NCCc3ccccc3)CC2)cc2sccc21	.	.	-10%[10.9 µM]	.
Cc1ccc(NC(=O)Cn2cc(C(=O)c3ccco3)c3ccccc32)cc1	.	.	-13%[10.9 µM]	.
COc1cccc(C(c2nnnn2Cc2ccccc2)N2CCN(C(=O)c3ccco3)CC2)c1OC (centres undefined)	25µM*	15%	8%	-4
COCCNC(=O)C(c1ccc(C)o1)N(C(=O)c1snc(C(N)=O)c1N)c1ccc(C)cc1 (centres undefined)	32µM*	9%	-1%	12
COCCNC(=O)c1ccc(Cc2nc3ccccc3[nH]2)cc1	0%	-15%	.	.
CC(NC(=O)CSc1n[nH]c(-c2ccccc2Cl)n1)c1nc2ccccc2[nH]1 (centres undefined)	.	.	4%[10.9 µM]	.
CC(C)(C)n1nnnc1C(c1ccccc1)N1CCc2ccccc2C1 (centres undefined)	?	?	6%	.
Cc1cc(C)n(-c2nc3ccccc3nc2N2CCOCC2)n1	7%	11%	2%	.
CCOC(=O)CSc1nc2c(sc3ccccc32)c(=O)n1CCO	.	.	-17%[10.9 µM]	.
Cc1cc(C)nc(N2CCN(c3ncnc4c3cnn4Cc3ccc(Cl)cc3Cl)CC2)n1	5%	11%	-1%	.
CCOc1ccc(N(CC(=O)NC(C)(C)C)S(=O)(=O)c2c(C)noc2C)cc1	12%	18%	-11%	7[25.6 µM]
COc1ccc(N(C)S(=O)(=O)c2cccc(C(=O)NC3=NCCS3)c2)cc1	25µM*	14%	-8%	6
CCCn1c(CN(C)Cc2ccccc2)nc2c1c(=O)n(C)c(=O)n2C	?	?	-13%	.
COc1cccc(NC(=O)CCN2CCN(c3ccccc3F)CC2)c1	?	25µM*	.	.
CCc1ccc(-c2nc(CN3CCC(C(=O)N4CCN(c5ccccc5)CC4)CC3)c(C)o2)cc1	5%	16%	-11%	13[25.6 µM]
Cc1nnc(SCC(=O)Nc2ccc(Br)cc2)[nH]c1=O	.	.	22%[10.9 µM]	.
